Measurements published in PubChem BioAssay (NCATS).
Inconclusive results are not listed. The source made the active and inactive calls. Calls come from the whole dose curve; as a rule, active = well fitted curve in the direction sought with a large enough effect; inconclusive = small, poorly fitted or top-dose-only effect, or another doubt; inactive = no such curve, though single readings can be large; an effect the other way counts as inactive or inconclusive.

How the values were obtained:
UISO = experiment: qHTS assay to identify novel small-molecules to repurpose for Merkel cell carcinoma treatment (AID 1296009); conditions: MCC and control cell lines, CellTiter-Glo viability, 72 h; series mostly up to 46 µM; note: nearly all actives have a fitted effect of over 60% in size
Procedure, shortened: (§1)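 CellTiter-Glo luminescence after 72 hr compound exposure at 37 degree celsius gave cell viability. Libraries NPC and MIPE were run as 8- and 11-point dose responses; RLUs normalized to DMSO (negative) and no-cell (cytotoxicity) controls.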

C33A = experiment: Primary qHTS to identify gynecologic anti-cancer compounds using libraries of approved drugs and bioactive compounds (AID 1345084); conditions: Gynecologic cancer cell panel viability, ATPlite luminescence, 48 h; series mostly up to 57.5 µM; note: nearly all actives have a fitted effect of over 55% in size
Procedure, shortened: (§2)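 Luminescence from the ATPlite ATP-monitoring reagent indicates viable cell number; lower signal means cytotoxicity. Cells received compound 16 h after seeding and were exposed for 48 h across five concentrations.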

CAOV3 = experiment: as above; conditions: Gynecologic cancer cell panel viability, ATPlite luminescence, 48 h; series mostly up to 57.5 µM
Procedure, shortened: as §2

HeLa = experiment: as above; conditions: Gynecologic cancer cell panel viability, ATPlite luminescence, 48 h; series mostly up to 57.5 µM
Procedure, shortened: as §2

OV90 = experiment: as above; conditions: Gynecologic cancer cell panel viability, ATPlite luminescence, 48 h; series mostly up to 57.5 µM
Procedure, shortened: as §2

PA-1 = experiment: as above; conditions: Gynecologic cancer cell panel viability, ATPlite luminescence, 48 h; series mostly up to 57.5 µM
Procedure, shortened: as §2

Tov112D = experiment: as above; conditions: Gynecologic cancer cell panel viability, ATPlite luminescence, 48 h; series mostly up to 57.5 µM
Procedure, shortened: as §2

WaGa = experiment: qHTS assay to identify novel small-molecules to repurpose for Merkel cell carcinoma treatment (AID 1296009); conditions: MCC and control cell lines, CellTiter-Glo viability, 72 h; series mostly up to 46 µM; note: nearly all actives have a fitted effect of over 60% in size
Procedure, shortened: as §1

[1] = Drug repurposing screens with cells derived from glioblastoma tumor samples (AID 1345199); conditions: GBM patient neurospheres viability, ATP luminescence, 48 h; note: nearly all actives have a fitted effect of over 40% in size
Procedure, shortened: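 Primary testing used CD133+ neurospheres from four GBM patients, seven concentrations, 48 h exposure and ATP-based viability; confirmation added three slower-growing patient lines.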

[2] = qHTS assay to identify inhibitors of the type 1 interferon - major histocompatibility complex class I in skeletal muscle: Counter screen cell viability and HiBit confirmation (AID 1347412); conditions: iHSKM muscle cells + IFN-b, HiBiT or CellTiter-Glo, 24 h; for activity change, negative = inhibition: at 45.9 µM (top of the series); for all read-outs here: nearly all actives have a fitted effect of over 60% in size
Procedure, shortened: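 CRISPR HLA-B*08:01-HiBit immortalized human myoblasts (C25cl48) stimulated with 4 ng/ml IFN-beta and compounds (12-point 1:3, top 46 uM final) for 24 h at 37 C. Duplicate plates read by HiBit lytic luminescence or CellTiter Glo ATP.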

CASKI = experiment: Primary qHTS to identify gynecologic anti-cancer compounds using libraries of approved drugs and bioactive compounds (AID 1345084); conditions: Gynecologic cancer cell panel viability, ATPlite luminescence, 48 h; series mostly up to 57.5 µM; note: nearly all actives have a fitted effect of over 55% in size
Procedure, shortened: as §2

Es-2 = experiment: as above; conditions: Gynecologic cancer cell panel viability, ATPlite luminescence, 48 h; series mostly up to 57.5 µM
Procedure, shortened: as §2

Hek293T = experiment: as above; conditions: Gynecologic cancer cell panel viability, ATPlite luminescence, 48 h, control line for the selectivity index; series mostly up to 57.5 µM
Procedure, shortened: as §2

JEG-3 = experiment: as above; conditions: Gynecologic cancer cell panel viability, ATPlite luminescence, 48 h; series mostly up to 57.5 µM
Procedure, shortened: as §2

Tov-21-G = experiment: as above; conditions: Gynecologic cancer cell panel viability, ATPlite luminescence, 48 h; series mostly up to 57.5 µM
Procedure, shortened: as §2

SKOV3 = experiment: as above; conditions: Gynecologic cancer cell panel viability, ATPlite luminescence, 48 h; series mostly up to 57.5 µM
Procedure, shortened: as §2

[3] = at 46.1 µM (top of the series), tumour line C
% is set by controls: 0 for no effect and ±100 for the full control effect; potency is the fitted concentration of half-maximal effect.

COc1ccc(C(=O)CC2(O)C(=O)Nc3c(Cl)ccc(Cl)c32)cc1 (stereo not given)
active: Potency (UISO) 5.26 µM | Potency (HeLa) 14.1 µM | Potency (PA-1) 8.91 µM | Potency (Tov112D) 3.98 µM
inactive: Potency (C33A) | Potency (CAOV3) | Potency (OV90)

COC(=O)C[C@](O)(CCCC(C)(C)O)C(=O)O[C@@H]1C(OC)=C[C@]23CCCN2CCc2cc4c(cc2[C@H]13)OCO4
inactive: Potency (UISO) | Potency (WaGa) | activity, negative = cell killing [1, 3] -97.3% | activity change, negative = inhibition ([2]; Viability) 0.0855%
active: Potency ([1]; tumour line A) 0.224 µM | Potency ([1]; tumour line B) 0.316 µM | Potency ([1]; tumour line D) 1 µM | Potency ([2]; HiBiT) 0.279 µM

CC(C)[C@H](C(=O)Nc1ccc(C(=O)NO)cc1)c1ccccc1
inactive: activity change, negative = inhibition ([2]; Viability) -7.44%
active: Potency (UISO) 3.32 µM | Potency (WaGa) 0.662 µM | Potency ([2]; HiBiT) 1.11 µM

CC(C)(C)NC(=O)[C@H]1CN(Cc2cccnc2)CCN1C[C@@H](O)C[C@@H](Cc1ccccc1)C(=O)N[C@H]1c2ccccc2C[C@H]1O
active: Potency ([1]; tumour line A) 17.8 µM
inactive: Potency (UISO) | Potency (WaGa) | activity, negative = cell killing [1, 3] 35.7%

COc1ccc(CC2c3cc(OC)c(OC)cc3CC[N+]2(C)CCC(=O)OCCCCCOC(=O)CC[N+]2(C)CCc3cc(OC)c(OC)cc3C2Cc2ccc(OC)c(OC)c2)cc1OC (stereo not given)
inactive: activity change, negative = cytotoxicity (UISO) -1.41% [at 9.22 µM] | activity change, negative = cytotoxicity (WaGa) -8.88% [at 9.22 µM] | activity, negative = cell killing ([1]; at 20 µM (top of the series), tumour line C) -5.82% | activity, negative = cell killing ([1]; at 21.2 µM (top of the series), tumour line B) -8.61% | activity, negative = cell killing ([1]; at 21.2 µM (top of the series), tumour line D) -8.93% | activity, negative = cell killing ([1]; at 21.3 µM (top of the series), tumour line A) -14%

CN1CCN(c2cc(C(=O)Nc3ccc4c(c3)-c3c(c(C(N)=O)nn3-c3ccc(F)cc3)CC4)c(Cl)cn2)CC1
active: Potency ([2]; HiBiT) 22.2 µM | Potency ([2]; Viability) 27.9 µM
inactive: Potency (UISO) | Potency (WaGa)

Nc1cc(C(F)(F)F)c(-c2cc(N3CCOCC3)nc(N3CCOCC3)n2)cn1
active: Potency (UISO) 1.66 µM | Potency (C33A) 15.8 µM | Potency (CASKI) 3.55 µM | Potency (Es-2) 6.31 µM | Potency (HeLa) 3.98 µM | Potency (Hek293T) 3.16 µM | Potency (JEG-3) 7.94 µM | Potency (OV90) 10 µM | Potency (PA-1) 6.31 µM | Potency (Tov112D) 2.82 µM

C=CC(=O)N1CCC[C@@H](n2nc(-c3ccc(Oc4ccccc4)cc3)c3c(N)ncnc32)C1
inactive: Potency (UISO) | Potency (C33A) | Potency (CASKI) | Potency (Es-2) | Potency (HeLa) | Potency (Hek293T) | Potency (JEG-3) | Potency (OV90) | Potency (PA-1) | Potency (Tov-21-G) | Potency (Tov112D)

OCCCNc1cc(-c2ccnc(Nc3cccc(Cl)c3)n2)ccn1
inactive: Potency (CAOV3) | activity change, negative = inhibition ([2]; Viability) 15.1%
active: Potency (UISO) 0.148 µM | Potency (C33A) 0.562 µM | Potency (CASKI) 0.398 µM | Potency (Es-2) 0.224 µM | Potency (HeLa) 0.158 µM | Potency (Hek293T) 0.199 µM | Potency (PA-1) 0.1 µM | Potency (Tov-21-G) 0.158 µM | Potency (Tov112D) 0.316 µM | Potency ([2]; HiBiT) 0.125 µM

CCN(CC)CCNC(=O)c1ccc2nc(-c3ccccc3)c(-c3ccc(CN4CCC(n5c(=O)[nH]c6ccccc65)CC4)cc3)nc2c1
active: Potency (UISO) 16.6 µM | Potency (WaGa) 7.43 µM
inactive: Potency (CASKI) | Potency (Es-2) | Potency (HeLa) | Potency (PA-1) | Potency (Tov-21-G) | Potency (Tov112D)

c1cc(-c2cnn3cc(-c4ccc(OCCN5CCCCC5)cc4)cnc23)ccn1
active: Potency (UISO) 5.9 µM | Potency (WaGa) 13.2 µM | Potency ([2]; HiBiT) 14 µM

CN(c1ncccc1CNc1nc(Nc2ccc3c(c2)CC(=O)N3)ncc1C(F)(F)F)S(C)(=O)=O
active: Potency (UISO) 11.8 µM | Potency (WaGa) 8.33 µM | Potency ([2]; HiBiT) 4.97 µM
inactive: activity change, negative = inhibition ([2]; Viability) 13.6%

Cn1cc(-c2[nH]c3cc(NC(=O)[C@H](N)C4CCCCC4)cc4c3c2C=NNC4=O)cn1
inactive: Potency (CASKI) | Potency (JEG-3)
active: Potency (UISO) 0.418 µM | Potency (WaGa) 2.64 µM | Potency (SKOV3) 7.08 µM | Potency (Tov-21-G) 10 µM

COc1cc(-c2nn(C3CCC(N4CCN(C(C)=O)CC4)CC3)c3ncnc(N)c23)ccc1NC(=O)c1cc2ccccc2n1C (stereo not given)
active: Potency (UISO) 18.7 µM
inactive: Potency (C33A) | Potency (Es-2) | Potency (HeLa) | Potency (Hek293T) | Potency (JEG-3) | Potency (OV90) | Potency (SKOV3) | Potency (Tov112D)

O=C(Cc1ccc(-c2ccc(OCCN3CCOCC3)cc2)cn1)NCc1ccccc1
inactive: Potency (CASKI)
active: Potency (UISO) 0.0469 µM | Potency (Es-2) 1.58 µM | Potency (HeLa) 1.58 µM | Potency (OV90) 2.82 µM | Potency (PA-1) 1.26 µM | Potency (Tov-21-G) 2 µM | Potency (Tov112D) 1 µM

COc1cc(C)c(Sc2cnc(NC(=O)c3ccc(CNC(C)C(C)C)cc3)s2)cc1C(=O)N1CCN(C(C)=O)CC1 (stereo not given)
active: Potency (UISO) 18.7 µM | Potency (PA-1) 22.4 µM
inactive: Potency (C33A) | Potency (Es-2) | Potency (Hek293T) | Potency (JEG-3) | Potency (OV90)

Nc1cccc(-c2cc3c(Oc4cccc(O)c4)ncnc3[nH]2)c1
active: Potency (SKOV3) 3.98 µM
inactive: Potency (UISO) | Potency (C33A) | Potency (Es-2) | Potency (JEG-3)

Cc1[nH]nc2ccc(-c3cncc(OC[C@@H](N)Cc4ccccc4)c3)cc12
active: Potency (UISO) 0.833 µM | Potency (CASKI) 6.31 µM | Potency (Es-2) 8.91 µM | Potency (HeLa) 2.24 µM | Potency (Hek293T) 1.78 µM | Potency (JEG-3) 10 µM | Potency (OV90) 3.55 µM | Potency (PA-1) 3.55 µM | Potency (Tov-21-G) 2.82 µM | Potency (Tov112D) 2 µM | Potency ([2]; HiBiT) 0.991 µM
inactive: activity change, negative = inhibition ([2]; Viability) -12.9%

Nc1ncnc2c1c(-c1cnc3[nH]ccc3c1)nn2C1CCCC1
active: Potency (UISO) 4.69 µM | Potency (CASKI) 11.2 µM | Potency (Es-2) 10 µM | Potency (HeLa) 10 µM | Potency (Hek293T) 7.94 µM | Potency (OV90) 5.01 µM | Potency (PA-1) 8.91 µM | Potency (Tov-21-G) 6.31 µM | Potency (Tov112D) 5.01 µM | Potency ([2]; HiBiT) 2.22 µM

O=C(c1ccc(Nc2nccc(-c3cc4ccccc4s3)n2)cc1)N1CCC(N2CCCC2)CC1
inactive: Potency (C33A) | Potency (CASKI) | Potency (Es-2) | Potency (HeLa) | Potency (Hek293T) | Potency (JEG-3) | Potency (OV90) | Potency (Tov112D)
active: Potency (UISO) 18.7 µM | Potency (SKOV3) 25.1 µM | Potency (Tov-21-G) 28.2 µM | Potency ([2]; HiBiT) 17.6 µM
